Inconclusive results are not listed. Calls of active or inactive are those of the source. How the source made its calls: active means hit-call score of the fitted dose curve at least 0.9, where 1 is the maximum; inconclusive means response in the unintended direction; inactive means score below 0.9.
biological target: human Peroxisome Proliferator-activated Receptor alpha (PPARa), PPARA (gene 5465) (UniProt Q07869); assay: ERF_US_NR_hPPARA: Eurofins (ERF) Nuclear Receptor (NR) Cell Based Protein-Protein Interaction LeadHunter Assay for human Peroxisome Proliferator-activated Receptor alpha (PPARa) Agonism
Sequence (Q07869 whole entry, looked up): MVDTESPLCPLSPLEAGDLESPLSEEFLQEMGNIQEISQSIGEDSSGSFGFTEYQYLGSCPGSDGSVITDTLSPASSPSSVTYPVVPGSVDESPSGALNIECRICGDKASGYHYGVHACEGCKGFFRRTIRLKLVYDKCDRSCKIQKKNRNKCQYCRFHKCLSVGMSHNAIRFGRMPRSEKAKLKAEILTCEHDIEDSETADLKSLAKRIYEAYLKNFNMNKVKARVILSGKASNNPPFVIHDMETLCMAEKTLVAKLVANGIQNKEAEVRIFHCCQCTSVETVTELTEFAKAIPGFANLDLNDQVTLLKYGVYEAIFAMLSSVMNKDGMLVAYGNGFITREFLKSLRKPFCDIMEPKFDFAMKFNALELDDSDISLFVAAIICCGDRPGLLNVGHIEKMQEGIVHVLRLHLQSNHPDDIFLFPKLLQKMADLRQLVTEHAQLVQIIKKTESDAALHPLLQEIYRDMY
Experimental: ERF_US_NR_hPPARA is a cell-based, single-readout assay that uses extracted gene-proteins […]. Measurements were taken 5 hours after chemical dosing in a 384-well plate. See PPARalpha Human NHR Cell Based Agonist Protein-Protein Interaction Assay, DiscoverX.ERF_US_NR_hPPARA is an assay component calculated from theERF_US_NR_hPPARA assay. It is designed to measure radioligand binding using a type of binding reporter as detected by scintillation counting with radiometry technology.Data from the assay component ERF_US_NR_hPPARA was analyzed at the assay endpoint, ERF_US_NR_hPPARA, in the positive analysis fitting direction relative to DMSO as the negative control and baseline of activity. Using a type of binding reporter, gain-of-signal activity can be used to understand changes in binding as they relate to gene PPARA. To generalize the intended target to other relatable targets, this assay endpoint is annotated to the nuclear receptor intended target family, where the subfamily is non-steroidal.
Cells were seeded in a total volume of 20 uL into white walled, 384-well microplates and incubated at 37C overnight prior to testing.Briefly, intermediate dilution of sample stocks was performed to generate 5X sample in assay buffer. 5 uL of 5X sample was added to cells and incubated at 37C for 300 minutes. Final assay vehicle concentration was 1%. The results are expressed as a percent efficacy of the control ligand.

Row | Structure (SMILES) | outcome | AC50
1 | O=C(O)C(F)(F)C(F)(F)C(F)(F)C(F)(F)C(F)(F)C(F)(F)C(F)(F)C(F)(F)Cl | inactive | –
2 | O=S(=O)(O)C(F)(F)C(F)(F)C(F)(F)C(F)(F)C(F)(F)C(F)(F)C(F)(F)C(F)(F)F | inactive | –
3 | O=C(O)C(F)(F)OC(F)(F)C(F)(F)OC(F)(F)F | inactive | –
4 | CC(C)(Oc1ccc(C(=O)c2ccc(Cl)cc2)cc1)C(=O)O | – | 50 µM (active)
5 | O=C(O)C(F)(F)C(F)(F)C(F)(F)C(F)(F)C(F)(F)C(F)(F)C(F)(F)F | inactive | –
6 | CN(CCOc1ccc(CC2SC(=O)NC2=O)cc1)c1ccccn1 (centres undefined) | inactive | –
7 | O=C(O)C(F)(F)C(F)(F)C(F)(F)C(F)(F)C(F)(F)C(F)(F)C(F)F | inactive | –
8 | O=C(CC(=O)C(F)(F)C(F)(F)C(F)(F)F)c1cccs1 | – | 12.6 µM (active)
9 | O=S(=O)(O)C(F)(F)C(F)(F)C(F)(F)C(F)(F)C(F)(F)C(F)(F)F | inactive | –

From PubChem BioAssay AID2284384 (EPA ToxCast)
